Reference: PubChem BioAssay AID1645855 (Buhrlage Lab, Dana-Farber Cancer Institute and Novartis …, 2021)
Among all 47,000 compounds or so, about 3,100 (6.6%) were called active. Shown is part of a subset that was picked to be rich in actives. Unmarked numbers belong to inactive results. No stated cut-off is given here; in the data, active means inhibition above about 30%; inactive means the rest.

target: Ubiquitin carboxyl-terminal hydrolase 17-like protein 5 (Homo sapiens) (UniProt A8MUK1); test: blocks human USP17 ubiquitin-rhodamine cleavage (AID 1645855); conditions: purified USP17, Ub-rhodamine cleavage fluorescence, 3 h; at 50 µM; hits give high values
Sequence (A8MUK1 whole entry, looked up): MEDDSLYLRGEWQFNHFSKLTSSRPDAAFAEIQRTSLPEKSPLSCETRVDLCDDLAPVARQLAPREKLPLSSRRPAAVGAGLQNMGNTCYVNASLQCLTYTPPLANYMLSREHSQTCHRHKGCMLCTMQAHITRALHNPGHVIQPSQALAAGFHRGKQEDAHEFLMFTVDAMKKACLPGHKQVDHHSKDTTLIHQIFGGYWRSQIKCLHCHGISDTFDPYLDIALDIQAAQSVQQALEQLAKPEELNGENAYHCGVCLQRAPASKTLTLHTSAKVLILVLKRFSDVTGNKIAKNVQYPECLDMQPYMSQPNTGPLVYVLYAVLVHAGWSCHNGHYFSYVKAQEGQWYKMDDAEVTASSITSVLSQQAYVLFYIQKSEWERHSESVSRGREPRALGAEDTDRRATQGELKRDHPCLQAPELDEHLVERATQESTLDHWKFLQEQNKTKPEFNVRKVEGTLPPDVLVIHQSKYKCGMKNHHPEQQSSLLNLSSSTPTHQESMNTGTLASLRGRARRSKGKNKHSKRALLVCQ

| SMILES | inhibition |
| --- | --- |
| O=C1CSC(c2ccc(F)cc2)c2c(-c3ccccc3)nn(-c3ccccc3)c2N1 (stereo not given) | 6.01% |
| O=c1c2ccccc2nc(-c2ccccc2)n1-c1ccccn1 | -2.09% |
| CN1C[C@H]2N(c3ncccn3)CCC[C@@]2(C(=O)NCC2CC2)C1 | 8.79% |
| COc1cc([C@@H]2c3cc4c(cc3C[C@@H]3COC(=O)[C@H]32)OCO4)cc(OC)c1OC | 68.6% (active) |
| c1ccc(C2NCc3ccccc3-n3cccc32)cc1 (stereo not given) | 1.12% |
